# Screening results: PubChem, National Center for Advancing Translational Sciences (NCATS)
# CHX counter: affects cycloheximide protein synthesis inhibition readout, counter-screen. cell reporter, cycloheximide protein synthesis inhibition counterscreen. AID 2314. max response, %. 300,000 tested, 12% active; in the data active = max response mostly above about 13%, no sharp cut-off; inactive = mostly below about 14%; note: read at 38.3 µM for the half of the compounds with a filed dose; 0% is about no effect
# Sm TGR block: blocks Schistosoma mansoni thioredoxin glutathione reductase | Q962Y6 | purified TGR, DTNB reduction, TNB absorbance 405 nm | Potency, µM (top dose mostly 114 µM), for inactives: at the highest dose activity change, negative = inhibition, most hits filed as inhibitors | 360,000 tested, 3% active | AID 485364; active = well fitted inhibition curve with a large enough effect; inconclusive = small, poorly fitted or top-dose-only effect; inactive = no such curve, though single readings can be large or run the other way; note: potency is the fitted concentration of half-maximal effect; % is set by controls: 0 for no effect and ±100 for the full control effect; nearly all actives have a fitted effect of over 60% in size
#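 Kinetic colorimetric format: TGR-catalysed, NADPH-driven DTNB reduction monitored via TNB absorbance. Enzyme dispensed at 20 nM; compound exposure 15 min at room temperature before reaction start.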
# Shiga toxin inh: inhibitors of Shiga toxin in Vero cells; Vero cells, Shiga toxin protein synthesis inhibition reporter; inhibition, % at 38.7 µM; 290,000 tested, 9.2% active; in the data active = inhibition mostly above about 28%, no sharp cut-off; inactive = mostly below about 43%; note: 0% is about no effect
# FMDV inh: foot and mouth disease virus antiviral activity; FMDV antiviral cell-based qHTS; Potency, µM (doses to about 57.9 µM), for the others: at the highest dose activity change, negative = inhibition, actives largely listed as inhibitors; 410,000 tested, 1.2% active; calls by dose curve; tested in HEK293T cells; note: read-out not given here; potency is the fitted concentration of half-maximal effect; % is set by controls: 0 for no effect and ±100 for the full control effect; nearly all actives have a fitted effect of over 45% in size
# Numbers without * were called inactive; u = inconclusive; x = no result given. Shown are actives, neighbours in structure and some others; about 12% of the full set was active somewhere.
SMILES,CHX counter,Sm TGR block,Shiga toxin inh,FMDV inh
O=C(CSc1ccc(F)cc1)Nc1ccc(N2CCOCC2)cc1,27.2*,-24.1%,30.2,24.8%
O=C(N/N=C/c1ccccn1)c1ccc(Cl)c(Cl)c1,43.9*,4.9%,68.9*,x
CCOC(=O)c1ccc(NC(=O)N2CCOCC2)cc1,35.1,0.0%,98.2*,57.7%
O=C(/C=C/c1ccc(O)c(O)c1)c1ccc(O)cc1O,10.1*,x,34.9*,x
COc1ccc(C(=O)Nc2cc(Cl)cc(Cl)c2)c(OC)n1,3.5,-24.0%,16.9,7.5%
S=C(c1ccc(OCc2ccccc2)cc1)N1CCCC1,20.9*,9.6%,39.4*,56.6%
Cc1ccc(C(=O)Nc2ccc(N3CCN(C)CC3)cc2)c(Cl)c1,42.2*,10.4%,62.4*,15.3%
CC1CN(C(=O)N2CCC(C(=O)NC3CCCCCC3)CC2)c2cc(Cl)ccc2O1 (stereo not given),x,-14.7%,x,-18.6%
O=C(/C=C/c1cccs1)N1CCN(c2ccc(F)cc2)CC1,5.8,-0.9%,15.0,9.9%
Clc1cccc(CNCCCSc2nnnn2-c2ccccc2)c1,x,-8.0%,x,10.3%
CC(=O)c1ccc(NC(=S)Nc2cccc(Cl)c2C)cc1,-4.1,35.5µM*,4.5,9.2%
CC(=O)Nc1ccc(N=Cc2ccc(OCc3ccccc3)cc2)cc1,35.0*,0.4%,67.7*,15.6%
Cc1ccc(C(=O)Nc2cccc(-c3nc(CNC(=O)[C@@H]4C[C@@H](C)NC(=S)N4)c(C)o3)c2)s1,x,x,x,29.0%
COC(=O)C1=C(C)NC(=O)/C1=C\c1ccc2c(c1)OCO2,34.3*,35.5µM*,14.0,-2.9%
N/C(Cn1cncn1)=N\OC(=O)c1ccc(Cl)cc1Cl,9.0,21.9%,57.6,-6.0%
COCCCn1c(-c2ccc(S(=O)(=O)N3CCOCC3)cc2)csc1=Nc1ccccc1,10.4,0.8%,-7.6,11.2µM*
O=C(N/N=C/c1cccnc1)c1cc(Br)ccc1O,26.2*,-0.3%,52.6*,46.5%
CCN(CC)S(=O)(=O)c1ccc(-c2nnc(SCC(=O)N3c4ccccc4CC3C)o2)cc1 (stereo not given),3.0,-5.6%,-5.1,0.0%
Cc1cccc(NC(=O)c2onc3c2CCCC3)c1C,33.3*,-16.4%,116.1*,-4.2%
COc1ccc(C2C(C(=O)c3ccccc3)N3c4ccccc4C=CC3C2[N+](=O)[O-])cc1 (stereo not given),22.4*,39.8µM*,24.2,7.4%
Cc1ccccc1NC(=S)Nc1ccc2[nH]c(=O)[nH]c2c1,1.2,-32.8%,-9.4,-15.4%
O=C(Nc1cc(Cl)ccc1Cl)c1cc(S(=O)(=O)N2CCCc3ccccc32)ccc1F,x,0.7%,x,-14.2%
O=C(N/N=C\c1ccncc1)c1ccc(Br)s1,13.3*,3.7%,8.5,30.6%
Cc1ccc(CN(Cc2cccn2-c2nnc(N3CCCC3=O)s2)C(=O)Nc2ccc(F)cc2)cc1,x,10.5%,x,22.9%
O=C(CSc1nnnn1-c1ccccc1)NC(=O)Nc1ccc2c(c1)OCCO2,56.1*,-5.5%,76.0*,45.4%
SMILES,CHX counter,Sm TGR block,Shiga toxin inh,FMDV inh
O=C(CSc1ccc2ccccc2n1)Nc1ccc(N2CCOCC2)cc1,30.7*,-19.9%,48.5*,22.0%
CC(=O)N(/N=C1\Sc2ccccc2C1=O)c1ccccc1C,67.7*,11.1%,91.1*,10.8%
Cc1cccc(-c2nnc(N)s2)c1,7.2,10.9%,21.2,3.7%
COC(=O)c1sccc1S(=O)(=O)N1CCN(c2ccc(C)cc2C)CC1,x,-0.4%,x,0.2%
O=C(c1ccccc1)c1cc2c(cc1[N+](=O)[O-])OCCO2,12.2*,-8.6%,16.3,19.8%
CCOc1ccc2nc(NC(=O)CSc3nc4cccnc4n3C)sc2c1,-4.0,4.9%,-19.8,-27.1%
CC(=O)/C=C/c1ccc(C)o1,11.1,7.08µM*,17.8,-6.7%
CCOC(=O)/C(=N\Nc1ccccc1)N1CC1,19.4*,-1.7%,62.6,13.8%
COc1ccccc1NC(=O)CSc1oc(-c2ccccc2)nc1S(=O)(=O)c1ccc(C)cc1,x,0.5%,x,-24.9%
CN(C)Cc1cc(C(C)(C)C)cc(C(C)(C)C)c1O,-2.3,-1.4%,17.5,-8.0%
CC(C)OCCCNC(=O)C(=O)Nc1ccc2nc3n(c(=O)c2c1)CCCCC3,x,2.3%,x,-15.1%
CCC(C(=O)NCCc1ccc(OC)c(OC)c1)n1nc(C)c2sc3ccccc3c2c1=O (stereo not given),x,-2.6%,x,-25.9%
O=c1nc(N/N=C/c2ccccn2)cn[nH]1,45.9*,30.0%,125.3*,12.8%
Cc1ccc(NCC(=O)c2ccc([N+](=O)[O-])cc2)cc1,42.8*,15.8µM*,85.3*,67.7%
Cc1c(C(=O)N2CCC(C)CC2)c(S(=O)(=O)N2CCN(c3ccc(Cl)cc3)CC2)c(C)n1C,x,0.2%,x,-7.1%
O=C(Nc1ccc(N2CCN(C(=O)c3ccco3)CC2)cc1)c1ccc2c(c1)OCO2,-1.0,0.6%,-4.4,-12.8%
O=C(Nc1cccc(O)c1)c1ccc([N+](=O)[O-])cc1Cl,31.7*,1.2%,60.9*,29.5%
Cc1ccc(NC(=O)Cn2cccc2)cc1Cl,8.5,31.6µM*,-1.0,-4.1%
O=c1cc(-c2ccccc2)[nH]c2cc(Cl)ccc12,5.2,-11.0%,-14.1,0.2%
O=C(O)C1CCCN1c1ncnc2c1oc1ccccc12 (stereo not given),43.2*,-3.3%,49.3*,53.2%
COc1ccc2c(c1)CC/C(=C\c1ccc(OC)c(Cn3cccn3)c1)C2=O,25.9,-1.2%,23.3,u
COc1cccc(NC(=O)Cn2c(=O)n(Cc3ccc4c(c3)OCO4)c(=O)c3oc4ccccc4c32)c1,x,2.8%,x,-12.9%
CCc1ccc2nc(N3CCC(C(=O)N4CCC5(CC4)OCCO5)CC3)sc2c1,58.2*,4.5%,130.6*,-11.3%
CCCSCCCNC(=O)CN1C(=O)COc2ccc(S(=O)(=O)N3CCC(C)CC3)cc21,x,5.62µM*,x,-13.5%
C=CCn1c(SC(F)F)nc2scc(-c3ccco3)c2c1=O,-0.5,50.1µM*,-3.5,-1.4%
SMILES,CHX counter,Sm TGR block,Shiga toxin inh,FMDV inh
Cc1cccc2sc(N(Cc3cccnc3)C(=O)c3cccs3)nc12,x,1.8%,x,-2.3%
Cc1ccc(-n2nnc(-c3nsc(NC(=O)c4ccccc4C)n3)c2C)cc1Cl,x,0.1%,x,-8.7%
Cc1cc2cc(CN(Cc3ccco3)S(=O)(=O)c3c(C)ccc4nsnc34)c(=O)[nH]c2cc1C,-1.8,44.7µM*,-10.2,-19.6%
COc1ccc(C(=O)COC(=O)CCN2C(=O)C3C4CCC(C4)C3C2=O)cc1 (stereo not given),-6.9,2.0%,33.3,-14.1%
Cc1ccc(NC(=O)c2ccco2)c(NC(=O)Cc2cccs2)c1,1.0,32.6%,12.4,16.0%
O=C(CSc1nc2nccnc2c(=O)n1CCc1c[nH]c2ccccc12)Nc1ccc(F)cc1,x,-1.0%,x,-2.8%
Clc1ccc(SCc2csc(N3CCOCC3)n2)cc1,33.2*,-30.0%,54.5*,-11.2%
Cc1ccc(NC(=O)c2ccc(OCC3CCCO3)cc2)cc1 (stereo not given),57.1*,-3.6%,103.9*,-14.4%
Cc1ccc(NC(=S)NCC2CCCO2)cc1C (stereo not given),9.0,-10.8%,12.0,22.8%
CCCCCCCCCCCCCCCC[N+](C)(C)CCN(Cc1ccc(OC)cc1)c1ncccn1,x,-22.3%,x,28.2µM*
COc1cc(CNc2ccc(CNc3ncn[nH]3)cc2)ccc1OCc1ccccc1,47.5*,3.1%,39.9*,u
